# In PubChem BioAssay (NCI):
# The panel holds about 79,000 compounds, 15% with a hit somewhere; the sample as a whole holds those more often. A number with no mark means an inactive call. The source made the active and inactive calls. Rule as the data show it: active = growth inhibition above about 70%; inactive = the rest.
# Columns and labels:
# [1] = NCI Yeast Anticancer Drug Screen. Data for the sgs1 strain (AID 173);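 also: 0% = growth of vehicle-only control cultures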; conditions: S. cerevisiae sgs1 mutant, stronger effect = higher value
# In short: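 Strain with an altered DNA repair or cell cycle pathway exposed to compound. Growth then measured. Value = inhibition versus vehicle control.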
# [2] = NCI Yeast Anticancer Drug Screen. Data for the mlh1 rad18 strain (AID 175); conditions: S. cerevisiae mlh1 rad18 strain growth inhibition, stronger effect = higher value
# In short: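 A repair-deficient yeast strain is exposed to test compound, and growth is scored relative to vehicle-treated controls.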
# [3] = NCI Yeast Anticancer Drug Screen. Data for the rad18 strain (AID 177); conditions: S. cerevisiae rad18 mutant growth inhibition, stronger effect = higher value
# In short: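 DNA-repair-defective yeast; compound treatment; growth inhibition scored against vehicle.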
# [4] = NCI Yeast Anticancer Drug Screen. Data for the rad50EPP+ strain (AID 151);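 also: 0% = growth of vehicle-treated control cultures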; conditions: S. cerevisiae rad50 mutant strain, stronger effect = higher value
# In short: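 Measured: growth inhibition of rad50EPP+ yeast. Reference: vehicle-treated controls. Screen uses strains with defined genetic alterations in DNA damage repair or cell cycle control.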
# [5] = NCI Yeast Anticancer Drug Screen. Data for the mgt1 strain (AID 153); conditions: S. cerevisiae mgt1 mutant growth inhibition, stronger effect = higher value
# In short: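 Compounds were applied to mgt1 mutant yeast, and growth was then compared against vehicle-treated control cultures to give percent inhibition.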
# [6] = NCI Yeast Anticancer Drug Screen. Data for the rad50 strain (AID 155);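 also: 0% = growth of vehicle-only cultures of the same strain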; conditions: S. cerevisiae rad50 strain growth inhibition, stronger effect = higher value
# In short: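 Genetically altered yeast (DNA repair pathway); compound treatment; growth inhibition vs vehicle ctrl.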
# [7] = NCI Yeast Anticancer Drug Screen. Data for the mec2-1 strain (AID 157); conditions: S. cerevisiae mec2-1 strain, stronger effect = higher value
# In short: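 Compounds were applied to mec2-1 yeast cells. Their growth was then compared with that of vehicle-treated cultures to give growth inhibition.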
# [8] = NCI Yeast Anticancer Drug Screen. Data for the rad14 strain (AID 159);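 also: 0% = growth of vehicle-treated control cultures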; conditions: S. cerevisiae rad14 strain growth inhibition, stronger effect = higher value
# In short: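 Test compounds were applied to a repair-deficient yeast strain. Its growth was then compared with that of cultures given vehicle alone, and inhibition was expressed relative to those controls.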
# [9] = NCI Yeast Anticancer Drug Screen. Data for the sgs1 mgt1 strain (AID 161);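 also: 0% = growth of cultures given vehicle only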; conditions: S. cerevisiae sgs1 mgt1 strain, stronger effect = higher value
# In short: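 This yeast growth screen uses a strain with defined DNA-repair lesions; compound-treated growth is compared with vehicle-treated growth.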
# [10] = NCI Yeast Anticancer Drug Screen. Data for the cln2 rad14 strain (AID 165);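 also: 0% = growth equal to vehicle treated cultures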; conditions: S. cerevisiae cln2 rad14 strain, stronger effect = higher value
# In short: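 Strain: cln2 rad14 yeast, altered in cell cycle control and DNA damage repair. Read-out: growth inhibition vs vehicle.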
# [11] = NCI Yeast Anticancer Drug Screen. Data for the bub3 strain (AID 167); conditions: S. cerevisiae bub3 mutant strain, stronger effect = higher value
# In short: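 Yeast carrying a defined mutation is treated with each compound, and growth is compared with that of vehicle-exposed cells to give inhibition.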
# [12] = NCI Yeast Anticancer Drug Screen. Data for the wt2 strain (AID 169);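 also: 0% = growth of vehicle-treated yeast cultures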; conditions: S. cerevisiae wt2 strain growth inhibition, stronger effect = higher value
# In short: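 Growth of compound-treated yeast is measured and expressed as inhibition relative to vehicle-only controls.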
# [13] = NCI Yeast Anticancer Drug Screen. Data for the mlh1 strain (AID 171);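 also: 0% = growth of vehicle-treated control cultures of the same strain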; conditions: S. cerevisiae mlh1 strain growth inhibition, stronger effect = higher value
# In short: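 Test agents were incubated with yeast bearing a defined DNA damage repair or cell cycle control alteration; values are growth inhibition normalised to vehicle-treated cultures.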
# [14] = at 5.0 µM (retest, dose inferred, filed as 0.5)
# [15] = at 50.0 µM (retest, dose inferred, filed as 5.0)
structure (smiles),measurement,setting,value
CCC(C)C(=O)OCC(=O)c1ccc(-c2ccccc2)cc1 (centres undefined),growth inhibition,[1]; at 1.2 µM,-1%
same,growth inhibition,[1]; at 3.7 µM,-1%
same,growth inhibition,[1]; at 11.0 µM,-1%
same,growth inhibition,[1]; at 33.0 µM,-3%
same,growth inhibition,[1]; at 100.0 µM,-4%
same,growth inhibition,[2]; [14],-4%
same,growth inhibition,[2]; [15],5%
same,growth inhibition,[2]; at 50.0 µM,-2.1%
same,growth inhibition,[3]; at 1.2 µM,-1%
same,growth inhibition,[3]; at 3.7 µM,2%
same,growth inhibition,[3]; at 11.0 µM,1%
same,growth inhibition,[3]; at 33.0 µM,-1%
same,growth inhibition,[3]; at 100.0 µM,-5%
Cc1ccccc1C1=C(CC(=O)O)c2ccccc2CC1C (centres undefined),growth inhibition,[4]; at 1.2 µM,-1%
same,growth inhibition,[4]; at 3.7 µM,2%
same,growth inhibition,[4]; at 11.0 µM,6%
same,growth inhibition,[4]; at 33.0 µM,10%
same,growth inhibition,[4]; at 100.0 µM,49%
same,growth inhibition,[5]; at 1.2 µM,9%
same,growth inhibition,[5]; at 3.7 µM,11%
same,growth inhibition,[5]; at 11.0 µM,22%
same,growth inhibition,[5]; at 33.0 µM,95% (active)
same,growth inhibition,[5]; at 100.0 µM,99% (active)
same,growth inhibition,[6]; at 1.2 µM,6%
same,growth inhibition,[6]; at 3.7 µM,10%
same,growth inhibition,[6]; [14],6%
same,growth inhibition,[6]; at 11.0 µM,45%
same,growth inhibition,[6]; at 33.0 µM,97% (active)
same,growth inhibition,[6]; [15],10%
same,growth inhibition,[6]; at 50.0 µM,98.9% (active)
same,growth inhibition,[6]; at 100.0 µM,99% (active)
same,growth inhibition,[7]; at 1.2 µM,9%
same,growth inhibition,[7]; at 3.7 µM,20%
same,growth inhibition,[7]; [14],10%
same,growth inhibition,[7]; at 11.0 µM,49%
same,growth inhibition,[7]; at 33.0 µM,95% (active)
same,growth inhibition,[7]; [15],6%
same,growth inhibition,[7]; at 50.0 µM,99.7% (active)
same,growth inhibition,[7]; at 100.0 µM,99% (active)
same,growth inhibition,[8]; at 1.2 µM,6%
same,growth inhibition,[8]; at 3.7 µM,11%
same,growth inhibition,[8]; at 11.0 µM,29%
same,growth inhibition,[8]; at 33.0 µM,98% (active)
same,growth inhibition,[8]; at 100.0 µM,99% (active)
same,growth inhibition,[9]; [14],2%
same,growth inhibition,[9]; [15],20%
same,growth inhibition,[9]; at 50.0 µM,99.6% (active)
same,growth inhibition,[10]; [14],-13%
same,growth inhibition,[10]; [15],28%
same,growth inhibition,[10]; at 50.0 µM,99.4% (active)
same,growth inhibition,[11]; at 1.2 µM,11%
same,growth inhibition,[11]; at 3.7 µM,9%
same,growth inhibition,[11]; [14],-4%
same,growth inhibition,[11]; at 11.0 µM,26%
same,growth inhibition,[11]; at 33.0 µM,93% (active)
same,growth inhibition,[11]; [15],1%
same,growth inhibition,[11]; at 50.0 µM,99% (active)
same,growth inhibition,[11]; at 100.0 µM,99% (active)
same,growth inhibition,[12]; at 1.2 µM,5%
same,growth inhibition,[12]; at 3.7 µM,7%
same,growth inhibition,[12]; at 11.0 µM,37%
same,growth inhibition,[12]; at 33.0 µM,97% (active)
same,growth inhibition,[12]; at 100.0 µM,98% (active)
same,growth inhibition,[13]; at 1.2 µM,6%
same,growth inhibition,[13]; at 3.7 µM,12%
same,growth inhibition,[13]; at 11.0 µM,32%
same,growth inhibition,[13]; at 33.0 µM,96% (active)
same,growth inhibition,[13]; at 100.0 µM,99% (active)
same,growth inhibition,[1]; at 1.2 µM,5%
same,growth inhibition,[1]; at 3.7 µM,10%
same,growth inhibition,[1]; at 11.0 µM,40%
same,growth inhibition,[1]; at 33.0 µM,98% (active)
same,growth inhibition,[1]; at 100.0 µM,99% (active)
same,growth inhibition,[2]; [14],14%
same,growth inhibition,[2]; [15],50%
same,growth inhibition,[2]; at 50.0 µM,99.5% (active)
same,growth inhibition,[3]; at 1.2 µM,4%
same,growth inhibition,[3]; at 3.7 µM,10%
same,growth inhibition,[3]; at 11.0 µM,38%
same,growth inhibition,[3]; at 33.0 µM,96% (active)
same,growth inhibition,[3]; at 100.0 µM,99% (active)
CC[C@@]1(OC(=O)CN(C)C)C(=O)OCc2c1cc1n(c2=O)Cc2cc3ccccc3nc2-1,growth inhibition,[4]; at 1.2 µM,42%
same,growth inhibition,[4]; at 3.7 µM,79% (active)
same,growth inhibition,[4]; at 11.0 µM,92% (active)
same,growth inhibition,[4]; at 33.0 µM,95% (active)
same,growth inhibition,[4]; at 100.0 µM,97% (active)
same,growth inhibition,[5]; at 1.2 µM,-1%
same,growth inhibition,[5]; at 3.7 µM,1%
same,growth inhibition,[5]; at 11.0 µM,32%
same,growth inhibition,[5]; at 33.0 µM,90% (active)
same,growth inhibition,[5]; at 100.0 µM,97% (active)
same,growth inhibition,[6]; at 1.2 µM,81% (active)
same,growth inhibition,[6]; at 3.7 µM,95% (active)
same,growth inhibition,[6]; [14],95% (active)
same,growth inhibition,[6]; at 11.0 µM,96% (active)
same,growth inhibition,[6]; at 33.0 µM,96% (active)
same,growth inhibition,[6]; [15],97% (active)
same,growth inhibition,[6]; at 50.0 µM,96.8% (active)
same,growth inhibition,[6]; at 100.0 µM,97% (active)
same,growth inhibition,[7]; at 1.2 µM,2%
same,growth inhibition,[7]; at 3.7 µM,23%
same,growth inhibition,[7]; [14],53%
same,growth inhibition,[7]; at 11.0 µM,89% (active)
same,growth inhibition,[7]; at 33.0 µM,94% (active)
same,growth inhibition,[7]; [15],96% (active)
same,growth inhibition,[7]; at 50.0 µM,99% (active)
same,growth inhibition,[7]; at 100.0 µM,97% (active)
same,growth inhibition,[8]; at 1.2 µM,2%
same,growth inhibition,[8]; at 3.7 µM,8%
same,growth inhibition,[8]; at 11.0 µM,44%
same,growth inhibition,[8]; at 33.0 µM,87% (active)
same,growth inhibition,[8]; at 100.0 µM,95% (active)
same,growth inhibition,[9]; [14],38%
same,growth inhibition,[9]; [15],95% (active)
same,growth inhibition,[9]; at 50.0 µM,93.6% (active)
same,growth inhibition,[10]; [14],15%
same,growth inhibition,[10]; [15],89% (active)
same,growth inhibition,[10]; at 50.0 µM,79.8% (active)
same,growth inhibition,[11]; at 1.2 µM,-7%
same,growth inhibition,[11]; at 3.7 µM,-9%
same,growth inhibition,[11]; [14],-3%
same,growth inhibition,[11]; at 11.0 µM,41%
same,growth inhibition,[11]; at 33.0 µM,90% (active)
same,growth inhibition,[11]; [15],93% (active)
same,growth inhibition,[11]; at 50.0 µM,93.7% (active)
same,growth inhibition,[11]; at 100.0 µM,96% (active)
same,growth inhibition,[12]; at 1.2 µM,-1%
same,growth inhibition,[12]; at 3.7 µM,10%
same,growth inhibition,[12]; at 11.0 µM,28%
same,growth inhibition,[12]; at 33.0 µM,84% (active)
same,growth inhibition,[12]; at 100.0 µM,93% (active)
same,growth inhibition,[13]; at 1.2 µM,0%
same,growth inhibition,[13]; at 3.7 µM,2%
same,growth inhibition,[13]; at 11.0 µM,42%
same,growth inhibition,[13]; at 33.0 µM,90% (active)
same,growth inhibition,[13]; at 100.0 µM,96% (active)
same,growth inhibition,[1]; at 1.2 µM,6%
same,growth inhibition,[1]; at 3.7 µM,28%
same,growth inhibition,[1]; at 11.0 µM,82% (active)
same,growth inhibition,[1]; at 33.0 µM,94% (active)
same,growth inhibition,[1]; at 100.0 µM,96% (active)
same,growth inhibition,[2]; [14],36%
same,growth inhibition,[2]; [15],94% (active)
same,growth inhibition,[2]; at 50.0 µM,97.2% (active)
same,growth inhibition,[3]; at 1.2 µM,1%
same,growth inhibition,[3]; at 3.7 µM,12%
same,growth inhibition,[3]; at 11.0 µM,60%
same,growth inhibition,[3]; at 33.0 µM,92% (active)
same,growth inhibition,[3]; at 100.0 µM,96% (active)
